Results reported in PubChem BioAssay AID893 (National Center for Advancing Translational Sciences (NCATS), 2007).
About 5,700 (7.6%) of roughly 75,000 compounds were called active. Another 7% or so got no clear call; they are omitted. Calls come from the whole dose curve; as a rule, active = well fitted inhibition curve with a large enough effect; inconclusive = small, poorly fitted or top-dose-only effect; inactive = no such curve, though single readings can be large or run the other way. For the sample, actives were picked, then their nearest neighbours and some compounds at random.
% is set by controls: 0 for no effect and ±100 for the full control effect; potency is the fitted concentration of half-maximal effect.
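Note: the protocol describes HADH2 (HSD17B10) and not the HSD17B4 of the title; nearly all actives have a fitted effect of over 70% in size.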

The compounds below were run against 3-hydroxyacyl-CoA dehydrogenase type-2 (Homo sapiens) (UniProt Q99714) (assay: qHTS Assay for Inhibitors of HSD17B4, hydroxysteroid (17-beta) dehydrogenase 4). Details: recombinant HSD17B10, NADH fluorescence kinetic; series mostly up to 57.1 µM; activity change, negative = inhibition: at the top concentration.
Outline: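 20 nM HADH2, pH 9.0 Tris/Tween; cpd preinc 15 min RT; start w/ 1 mM NAD+ + 90 uM b-hydroxybutyryl-CoA; kinetic fluor ex360/em450 q30s x 4 min; delta last-first.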
With `c1ccc(CCc2nc(-c3ccncc3)no2)cc1` the “activity change, negative = inhibition” value was 12% (inactive). `O=C(O)C1C2C=CC(C2)C1C(=O)N1CCN(CCO)CC1` (stereo not drawn) was tested, and the “activity change, negative = inhibition” value was 12.8% (inactive). In the case of `CCOC(=O)N1CCC(NC(=O)COc2cc(=O)n(C)c3ccccc23)CC1`, the “activity change, negative = inhibition” value is reported as 1.53% (inactive). `COc1ccc2[nH]c(=O)c(CN(CC3CCCO3)C(=O)Nc3ccccc3)cc2c1` (stereo not drawn) was tested, and the Potency was 25.1 µM (active). With `Cc1cccc2cc(CN(Cc3nnnn3Cc3ccccc3)C3CCCC3)c(=O)[nH]c12` the Potency was 31.6 µM (active). In the case of `C[N+](C)(CCCCCC[N+](C)(C)CCCN1C(=O)c2cccc3cccc(c23)C1=O)CCCN1C(=O)c2cccc3cccc(c23)C1=O`, the Potency is reported as 25.1 µM (active). With `CC(C)[C@H]1CC[C@@H](C)C[C@H]1O` the “activity change, negative = inhibition” value was 19.7% (inactive). `Cc1cc(N2CCCC2)n2nc(C)c(-c3ccccc3)c2n1` was tested, and the “activity change, negative = inhibition” value was 1.36% (inactive). In the case of `Cc1ccc2[nH]c(=O)c(COC(=O)c3ccccn3)cc2c1`, the “activity change, negative = inhibition” value is reported as 2.81% (inactive). In the case of `Cn1c(COc2ccc(Cl)cc2)nc2ccccc2c1=O`, the “activity change, negative = inhibition” value is reported as -28.2% (inactive). For `COCc1cc(C)nc(Nc2cc(C)ccc2C)c1C#N`, the “activity change, negative = inhibition” value was -11.9% (inactive). With `Cc1nc2cnc(N3CCNCC3)nc2n(CCc2ccccc2)c1=O` the Potency was 25.1 µM (active). With `Cc1cccc(Br)c1` the “activity change, negative = inhibition” value was 2.64% (inactive). `C=CCOC(=O)c1ccccc1C(=O)OCC=C` was tested, and the “activity change, negative = inhibition” value was 1.8% (inactive). In the case of `O=C(NCc1ccc(Cl)cc1)c1cc2c(nc3sccn32)s1`, the Potency is reported as 20 µM (active). With `CCOC(=O)N1CCC(NC(=O)Cc2cn(C)c3ccccc23)CC1` the “activity change, negative = inhibition” value was -6.92% (inactive). With `Cc1c(C(=O)OCc2cc(=O)n3cc(Br)ccc3n2)oc2ccccc12` the “activity change, negative = inhibition” value was 13.2% (inactive). `c1ccc(CSc2nnc(-c3ccco3)n2Cc2ccccc2)cc1` was tested, and the “activity change, negative = inhibition” value was -11.7% (inactive). `CCC(=O)N1CCN=C1SCc1ccc(F)cc1` was tested, and the “activity change, negative = inhibition” value was 2.13% (inactive). `CC(C)(C)c1csc(NC2=NS(=O)(=O)c3ccccc32)n1` was tested, and the “activity change, negative = inhibition” value was -14.2% (inactive). In the case of `COC(=O)c1ccc(C(NC(=O)OCc2ccccc2)/C(C)=C/[C@@H](C)C(=O)NCc2cc(C)on2)cc1` (stereo partly drawn), the “activity change, negative = inhibition” value is reported as -4.34% (inactive). With `COC(=O)[C@@]1(Cc2ccc(F)cc2)[C@@H]2[C@@H](CC(=O)[C@H]2CC(=O)C(=O)N2CCCC2)CN1C(=O)c1ccccc1` the “activity change, negative = inhibition” value was -1.36% (inactive). `CCOC(=O)C1CCN(C(=O)c2oc3ccc(S(=O)(=O)N4CCCCCC4)cc3c2C)CC1` was tested, and the “activity change, negative = inhibition” value was -7.28% (inactive). In the case of `CCOc1ccc2cc(C#N)c(SCC(=O)OC)nc2c1`, the “activity change, negative = inhibition” value is reported as -141% (inactive). `COc1ccc(-c2nnco2)cc1OC` was tested, and the “activity change, negative = inhibition” value was -8.86% (inactive). For `C[C@@H](C(=O)Nc1ccc2ccccc2c1)[C@@H]1C[C@@]1(C)[C@@H](NC(=O)c1cccnc1)c1ccccc1`, the “activity change, negative = inhibition” value was 1.96% (inactive). For `O=C1NC(=O)[C@@](Cc2ccccc2)(c2cccnc2)N1`, the activity change, negative = inhibition was -1.35% [at 11.4 µM] (inactive). In the case of `COCCCNC(=O)c1ccc(CNS(=O)(=O)c2ccc(NC(C)=O)cc2)cc1`, the “activity change, negative = inhibition” value is reported as 15.2% (inactive). For `O=C(CNS(=O)(=O)c1ccc(Br)s1)NCc1ccc2c(c1)OCO2`, the “activity change, negative = inhibition” value was 6.92% (inactive). For `O=C(OCC(=O)c1cccs1)C1=COCCO1`, the “activity change, negative = inhibition” value was 8.65% (inactive). With `CC1O[C@@H](Oc2c(-c3ccc(O)c(O)c3)oc3cc(O)cc(O)c3c2=O)C(O)C(O)C1O` (stereo partly drawn) the “activity change, negative = inhibition” value was -7.59% (inactive). `COc1cc2c(cc1NC(=O)CN1CCN(S(=O)(=O)c3ccc(F)cc3)CC1)oc1ccccc12` was tested, and the Potency was 3.16 µM (active). In the case of `CNC(=O)c1c(NC(=O)c2ccc(S(=O)(=O)N3CCOCC3)cc2)sc2c1CCC2`, the “activity change, negative = inhibition” value is reported as -4.1% (inactive). In the case of `O=C(O)c1cccc(S(=O)(=O)NCCO)c1`, the “activity change, negative = inhibition” value is reported as 10% [at 11.4 µM] (inactive). In the case of `CSc1nnc(-c2ccncc2)n1CCCN1CCCC1=O`, the “activity change, negative = inhibition” value is reported as -3.99% (inactive). `O=C(CSc1nnc(-c2ccccn2)n1-c1ccccc1)Nc1ccc2c(c1)OCO2` was tested, and the “activity change, negative = inhibition” value was 1.79% (inactive). In the case of `COc1ccc2oc(=O)c(C(=O)O)cc2c1`, the “activity change, negative = inhibition” value is reported as 4.12% (inactive). In the case of `CCOC(=O)CSc1nccc(N(C)C)c1C#N`, the “activity change, negative = inhibition” value is reported as -0.126% (inactive). `Cc1nc2cnc(Nc3ccccc3)nc2n(C[C@H]2CCCO2)c1=O` was tested, and the “activity change, negative = inhibition” value was -0.713% (inactive). In the case of `COc1ccc(C(=O)N2CCC3(CCCN(C(c4ccccc4)c4ccccc4)C3)CC2)cc1`, the “activity change, negative = inhibition” value is reported as 1.82% (inactive). `CC(=O)N(Cc1cccs1)C1CCOC(C)(C)C1` (stereo not drawn) was tested, and the “activity change, negative = inhibition” value was -3.43% (inactive). `COc1ccc(Br)c2c1C[C@H](C(=O)O)CC2` was tested, and the activity change, negative = inhibition was 7.09% [at 11.4 µM] (inactive). With `Cc1ccc(C)c(S(=O)(=O)n2cnc3ccccc32)c1` the “activity change, negative = inhibition” value was -2.14% (inactive). `O=c1c2cc3c(=O)n(CC4CCCO4)c(=O)c3cc2c(=O)n1CC1CCCO1` (stereo not drawn) was tested, and the “activity change, negative = inhibition” value was -21.7% (inactive). With `COC(=O)[C@H]1C[C@@H]1[C@H](NC(=O)Oc1ccc(F)cc1)c1ccccc1` the “activity change, negative = inhibition” value was -6.57% (inactive). In the case of `Cc1cccn2c(=O)c3cc(C#N)c(=NC(=O)c4cccnc4)n(CC4CCCO4)c3nc12` (stereo not drawn), the Potency is reported as 7.94 µM (active). In the case of `Cc1cc(NCc2ccco2)n2c(nc3ccccc32)c1C#N`, the Potency is reported as 3.16 µM (active). In the case of `COc1ccc(N)c(OC)c1`, the “activity change, negative = inhibition” value is reported as 3.29% (inactive). With `COC(=O)C1C(=O)CC(C)(O)C(C(=O)OC)C1c1ccc2c(c1)OCO2` (stereo not drawn) the “activity change, negative = inhibition” value was 4.41% (inactive). In the case of `O=C1C(c2ccccn2)=[N+]([O-])c2ccccc21`, the “activity change, negative = inhibition” value is reported as -0.52% (inactive). In the case of `Cc1cc(C)c2c(n1)nn1c(N3CCN(c4cccc(Cl)c4)CC3)cc(C)nc21`, the Potency is reported as 3.16 µM (active). For `CN(C)CCSc1nc(N)c2c3c(sc2n1)COC(C)(C)C3`, the “activity change, negative = inhibition” value was -7.11% (inactive). For `Cc1c(S(=O)(=O)O)oc2c1C(=O)C(=O)c1c-2ccc2c1CCCC2(C)C`, the Potency was 10 µM (active). In the case of `O=C(CN1CCN(C(=O)c2ccco2)CC1)Nc1ccc(Cl)c(C(F)(F)F)c1`, the “activity change, negative = inhibition” value is reported as 7.45% (inactive). With `CCCCn1c(SCC(=O)N2CCC(C(=O)OCC)CC2)nc2cc(S(N)(=O)=O)ccc21` the “activity change, negative = inhibition” value was 5.42% (inactive). In the case of `O=C(Cc1ccccc1)n1nc(-c2ccccc2)nc1NCc1ccco1`, the “activity change, negative = inhibition” value is reported as 107% (inactive). For `C=C(C)C1CC=C(CO)CC1` (stereo not drawn), the “activity change, negative = inhibition” value was 2.12% (inactive). For `Cc1nc2ccc(S(=O)(=O)NC(C(=O)N3CCCCCC3)C(C)C)cc2s1` (stereo not drawn), the “activity change, negative = inhibition” value was 4.54% (inactive). In the case of `Cc1ccsc1-c1nc(CSCC(=O)NCCN2CCCC2)c(C)o1`, the Potency is reported as 31.6 µM (active). In the case of `Cc1ccccc1C(=O)NCCN=C1NS(=O)(=O)c2ccccc21`, the “activity change, negative = inhibition” value is reported as -2.36% (inactive). `COC(=O)c1cnn2c(C(F)(F)F)cc(-c3ccco3)nc12` was tested, and the Potency was 25.1 µM (active). With `COCC(=O)N1CCC2(CCCN(c3ccccc3)C2)CC1` the “activity change, negative = inhibition” value was 0.0239% (inactive). For `COCCn1c(=O)c(CCc2ccccc2)nc2cncnc21`, the “activity change, negative = inhibition” value was 3.41% (inactive). With `COc1ccc(Cl)cc1S(=O)(=O)N1CCN(CC(=O)C(C)(C)C)CC1` the “activity change, negative = inhibition” value was 5.3% (inactive). `Cc1ccc2c(c1)c1ncnc(N3CCc4ccccc4C3)c1n2C` was tested, and the Potency was 31.6 µM (active). With `O=C(CN1CCN(S(=O)(=O)c2ccc(F)cc2)CC1)Nc1ccccc1F` the “activity change, negative = inhibition” value was -0.0846% (inactive). `Cn1cccc1Cc1nnc(SCC(=O)NCCc2ccccc2)n1-c1ccc(F)cc1` was tested, and the “activity change, negative = inhibition” value was 3.88% (inactive). `CCOC(=O)C1=C(O)CSC1=Nc1cccc(Cl)c1` was tested, and the “activity change, negative = inhibition” value was 5.61% (inactive).
